Measured values from PubChem BioAssay (NCATS).
Results filed as inconclusive are left out. Calls of active or inactive are those of the source. The call rests on the fitted dose curve; in most records, active means well fitted inhibition curve with a large enough effect; inconclusive means small, poorly fitted or top-dose-only effect; inactive means flat fitted curve, though single readings scatter.

Key:
[1] = Drug repurposing screens with cells derived from glioblastoma tumor samples (AID 1345199); details: GBM patient neurospheres viability, ATP luminescence, 48 h; further: nearly all actives have a fitted effect of over 40% in size
How it was run: (§1)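 Primary testing used CD133+ neurospheres from four GBM patients, seven concentrations, 48 h exposure and ATP-based viability; confirmation added three slower-growing patient lines.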

astro = control astrocytes; assay: as above; details: viability, ATP luminescence, 48 h; series mostly up to 45.9 µM
How it was run: as §1

[2] = at 45.9 µM (top of the series), tumour line B
[3] = at 45.9 µM (top of the series), tumour line D
[4] = at 46 µM (top of the series), tumour line A
[5] = at 46.1 µM (top of the series), tumour line C
On the % scale 0 is the no-effect control and ±100 the full control effect.

NC(=O)OC[C@@H]1[C@H](NC(=O)/C(=N\OCC(=O)O)c2csc(N)n2)C(=O)N1S(=O)(=O)O
inactive: activity, negative = cell killing [1, 2] 5.57% | activity, negative = cell killing [1, 3] 5.27% | activity, negative = cell killing [1, 4] -4.61% | activity, negative = cell killing [1, 5] -1.35% | Potency (astro)

CN[C@@H]1[C@H](O[C@H]2[C@H](O[C@H]3[C@H](O)[C@@H](O)[C@H](N=C(N)N)[C@@H](O)[C@@H]3N=C(N)N)O[C@@H](C)[C@]2(O)CO)O[C@@H](CO)[C@H](O)[C@H]1O
inactive: activity, negative = cell killing [1, 2] -12.7% | activity, negative = cell killing [1, 3] -12.4% | activity, negative = cell killing [1, 4] -5.62% | activity, negative = cell killing [1, 5] -12.6% | Potency (astro)

CC1(O)CCC(C(C)(C)O)CC1 (stereo not given)
inactive: activity, negative = cell killing [1, 2] -1.19% | activity, negative = cell killing [1, 3] -26.4% | activity, negative = cell killing [1, 4] -16.9% | activity, negative = cell killing [1, 5] 9.01% | Potency (astro)

Cc1ncc(C[n+]2csc(CCO)c2C)c(N)n1
inactive: activity, negative = cell killing ([1]; at 20 µM (top of the series), tumour line C) -11.7% | activity, negative = cell killing ([1]; at 21.2 µM (top of the series), tumour line B) -7.55% | activity, negative = cell killing ([1]; at 21.2 µM (top of the series), tumour line D) 3.61% | activity, negative = cell killing ([1]; at 21.3 µM (top of the series), tumour line A) -16.2% | Potency (astro)

O=C(O)CCC/C=C\C[C@@H]1[C@@H](/C=C/[C@@H](O)COc2cccc(Cl)c2)[C@H](O)C[C@@H]1O
inactive: activity, negative = cell killing [1, 2] -7.43% | activity, negative = cell killing [1, 3] 0.189% | activity, negative = cell killing [1, 4] -25.8% | activity, negative = cell killing [1, 5] -22.5% | Potency (astro)

CC(=O)Nc1ccc(OC(C)=O)cc1
inactive: activity, negative = cell killing [1, 2] -2.78% | activity, negative = cell killing [1, 3] 2.27% | activity, negative = cell killing [1, 4] -21% | activity, negative = cell killing [1, 5] -27.8% | Potency (astro)

CC(C)c1ncc([N+](=O)[O-])n1C
inactive: activity, negative = cell killing [1, 2] -8.02% | activity, negative = cell killing [1, 3] -13.9% | activity, negative = cell killing [1, 4] -13.9% | activity, negative = cell killing [1, 5] -14.5% | Potency (astro)

O=C(O)[C@H]1C(=CCO)O[C@H]2CC(=O)N12
inactive: activity, negative = cell killing [1, 2] -8.67% | activity, negative = cell killing [1, 3] -21.6% | activity, negative = cell killing [1, 4] -18.4% | activity, negative = cell killing [1, 5] -12.5% | Potency (astro)

CCCCCCCCCCCC(=O)OCC(O)CO (stereo not given)
inactive: activity, negative = cell killing [1, 2] -6.19% | activity, negative = cell killing [1, 3] -1.8% | activity, negative = cell killing [1, 4] -27.7% | activity, negative = cell killing [1, 5] -2.49% | Potency (astro)

C[C@@](Cc1ccc(O)c(O)c1)(NN)C(=O)O
inactive: activity, negative = cell killing [1, 2] -16.8% | activity, negative = cell killing [1, 3] -8.91% | activity, negative = cell killing [1, 4] -39.3% | activity, negative = cell killing [1, 5] -14.3% | Potency (astro)

CC(C)[C@H](N)C(=O)OCC(CO)OCn1cnc2c(=O)[nH]c(N)nc21 (stereo not given in full)
inactive: activity, negative = cell killing [1, 2] -16.2% | activity, negative = cell killing [1, 3] -11.6% | activity, negative = cell killing [1, 4] -27% | activity, negative = cell killing [1, 5] -25.2% | Potency (astro)

CCCCCCCCCCCCCC(=O)OCC(COP(=O)([O-])OCC[N+](C)(C)C)OC(=O)CCCCCCCCCCCCC (stereo not given)
inactive: activity, negative = cell killing [1, 2] -7.07% | activity, negative = cell killing [1, 3] 3.06% | activity, negative = cell killing [1, 4] -21.5% | activity, negative = cell killing [1, 5] -13.4% | Potency (astro)

CNC(=O)c1c(I)c(C(=O)NCC(=O)Nc2c(I)c(C(=O)O)c(I)c(C(=O)NCCO)c2I)c(I)c(N(C)C(C)=O)c1I
inactive: activity, negative = cell killing [1, 2] -2.37% | activity, negative = cell killing [1, 3] -21.2% | activity, negative = cell killing [1, 4] -7.61% | activity, negative = cell killing [1, 5] 3.32% | Potency (astro)

O=C1[O][Bi][O]c2ccccc21
inactive: activity, negative = cell killing [1, 2] -16% | activity, negative = cell killing [1, 3] -27.4% | activity, negative = cell killing [1, 4] -26.1% | activity, negative = cell killing [1, 5] -6.82% | Potency (astro)

FCOC(C(F)(F)F)C(F)(F)F
inactive: activity, negative = cell killing [1, 2] -14% | activity, negative = cell killing [1, 3] -24.3% | activity, negative = cell killing [1, 4] -28% | activity, negative = cell killing [1, 5] -24.9% | Potency (astro)

C=CC(=O)O
inactive: activity, negative = cell killing [1, 2] -8.62% | activity, negative = cell killing [1, 3] -6.79% | activity, negative = cell killing [1, 4] -25.8% | activity, negative = cell killing [1, 5] -0.506% | Potency (astro)

OCCCNc1ccccc1
inactive: activity, negative = cell killing [1, 2] 1.67% | activity, negative = cell killing [1, 3] -0.692% | activity, negative = cell killing [1, 4] -52.2% | activity, negative = cell killing [1, 5] -9.32% | Potency (astro)

CN[C@@H]1[C@H](O[C@H]2[C@H](O[C@H]3[C@H](O)[C@@H](O)[C@H](N=C(N)N)[C@@H](O)[C@@H]3N=C(N)N)O[C@@H](C)[C@]2(O)C=O)O[C@@H](CO)[C@H](O)[C@H]1O
inactive: activity, negative = cell killing [1, 2] 1.28% | activity, negative = cell killing [1, 3] -18.9% | activity, negative = cell killing [1, 4] -12% | activity, negative = cell killing [1, 5] -1.08% | Potency (astro)

O=C(NNCNNC(=O)c1ccncc1)c1ccncc1
inactive: activity, negative = cell killing [1, 2] -12% | activity, negative = cell killing [1, 3] -9.77% | activity, negative = cell killing [1, 4] -25.1% | activity, negative = cell killing [1, 5] -23% | Potency (astro)

COC(=O)C(CN)c1c[nH]c2ccc(OC)cc12 (stereo not given)
inactive: activity, negative = cell killing [1, 2] -10.3% | activity, negative = cell killing [1, 3] -14.4% | activity, negative = cell killing [1, 4] -30.9% | activity, negative = cell killing [1, 5] -0.904% | Potency (astro)

CCC(=O)OC(OP(=O)(CCCCc1ccccc1)CC(=O)N1C[C@H](C2CCCCC2)C[C@H]1C(=O)O)C(C)C (stereo not given in full)
inactive: activity, negative = cell killing [1, 2] -7.98% | activity, negative = cell killing [1, 3] -19.4% | activity, negative = cell killing [1, 4] -12.6% | activity, negative = cell killing [1, 5] -19% | Potency (astro)
